Sampled rows, rich in hits. Any-hit rate of the full collection: about 5.5%.
Mito fusion yeast: blocks mitochondrial division or promotes mitochondrial fusion; S. cerevisiae fusion-defective mutant growth rescue, CellTiterGlo 48 h; Potency, µM (series often up to 46.1 µM), inactives show at the top dose growth rescue (activation), usual class: activators; 320,000 compounds, 0.23% hits; AID 485298; further: % of control where 0% means no effect; nearly all actives have a fitted effect of over 45% in size
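S. cerevisiae fusion-defective temperature-sensitive mutants (e.g. fzo1-1, mgm1-5) grown 48 h at 37C in YPEG (ethanol/glycerol non-fermentable) medium with 23 nl compound per well; growth rescue read as CellTiterGlo luminescence.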
Gal4-VP16 FLuc: counter-screen for ROR gamma inhibitors: Gal4-VP16 reporter. 310,000 compounds, 3.5% hits. Drosophila S2 Gal4-VP16 UAS-luciferase, luminescence, 20 h. Potency, µM (top dose mostly 53.6 µM), inactives show at the top dose activity, negative = inhibition, hits mostly inhibitors;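 further: Gal4-VP16 expression switched on by copper sulfate through the metallothionein promoter; on the % scale 0 is the no-effect control and ±100 the full control effect; nearly all actives have a fitted effect of over 50% in size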
uPA surface inh: inhibitors of cell surface uPA generation; AID 540303; 330,000 compounds, 0.31% hits; Potency, µM (series often up to 38.3 µM), for the others: at the top dose activity change, negative = inhibition, usual class: inhibitors; cell surface uPA generation assay, qHTS; active means well fitted inhibition curve with a large enough effect; inconclusive means small, poorly fitted or top-dose-only effect; inactive means no such curve, though single readings can be large or run the other way; tested in mouse RAW 264.7 cells; further: on the % scale 0 is the no-effect control and ±100 the full control effect; nearly all actives have a fitted effect of over 55% in size
Chronic BCR inh: chronic active BCR signaling inhibition. ABC-DLBCL IkBa-CBG/CBR reporter, luminescence ratio, 4 h. Potency, µM (highest dose often 46.1 µM), without a hit: at the highest dose activity change, negative = inhibition, actives largely listed as inhibitors. 340,000 compounds, 0.05% hits. AID 493014; active means well fitted inhibition curve with a large enough effect in the signal ratio, with a control signal flat, not every such curve was filed as active; inconclusive means small, poorly fitted or top-dose-only effect, or effect the other way, or a change in a side signal; the % refers to the signal ratio;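 further: plate controls were basal doxycycline-induced cells for no effect and cells given 10 µM MG132 for full effect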
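TMD8 ABC-DLBCL cells carrying doxycycline-inducible green luciferase fused to IkappaBalpha plus unfused red luciferase were exposed to compounds (up to 46 uM) for 4 hrs at 37C. Activity came from the overlap-corrected green/red luminescence ratio.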
Integrin act MD: activates integrin-mediated alleviation for muscular dystrophy; AID 624291; 350,000 compounds, 0.064% hits; alpha7betagal myoblasts, beta-gal FDG fluorescence, 48 h; Potency, µM (series often up to 38.3 µM), without a hit: at the top dose activation, hits mostly activators;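 further: 100% = response of the positive control SU9516; nearly all actives have a fitted effect of over 60% in size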
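alpha7betagal+/- myoblasts (passage 13, 250/well) treated 48 h at 37C with compounds at 1:260 dilution of DMSO stock. Lysed, then beta-galactosidase activity read as FDG fluorescence (ex 480/em 540) after 30 min, with pre-read for autofluorescence.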
RORg inh: blocks mouse ROR gamma transcriptional activity. P51450. Drosophila S2 Gal4-RORgamma UAS-luciferase reporter, 20 h. Potency, µM (series often up to 53.6 µM), for the others: at the highest dose activity change, negative = inhibition, hits mostly inhibitors. 310,000 compounds, 5.4% hits. AID 2551; further: on the % scale 0 is the no-effect control and ±100 the full control effect; nearly all actives have a fitted effect of over 60% in size
Target sequence (P51450 whole entry, looked up, the tested form may be a part): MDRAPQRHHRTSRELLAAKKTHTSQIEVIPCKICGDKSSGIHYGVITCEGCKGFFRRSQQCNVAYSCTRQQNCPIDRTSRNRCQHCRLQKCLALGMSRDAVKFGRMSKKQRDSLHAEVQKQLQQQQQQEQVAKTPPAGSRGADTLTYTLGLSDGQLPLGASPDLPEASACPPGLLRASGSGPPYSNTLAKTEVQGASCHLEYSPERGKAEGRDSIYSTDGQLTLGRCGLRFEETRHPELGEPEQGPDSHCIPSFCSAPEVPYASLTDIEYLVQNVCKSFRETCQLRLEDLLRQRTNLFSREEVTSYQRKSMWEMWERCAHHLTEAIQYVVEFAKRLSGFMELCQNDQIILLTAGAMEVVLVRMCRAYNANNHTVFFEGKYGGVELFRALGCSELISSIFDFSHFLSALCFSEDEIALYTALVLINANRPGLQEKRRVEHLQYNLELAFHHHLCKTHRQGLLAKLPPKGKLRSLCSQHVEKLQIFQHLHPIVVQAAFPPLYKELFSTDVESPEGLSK
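Read-out: Photinus luciferase luminescence; inhibitors lower reporter signal. Insect Schneider cells with Gal4-ROR gamma fusion under metallothionein promoter, UAS reporter; 700 uM final copper sulfate induction, 20 hr, ambient temperature.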
The depositor's hits bear a star; ? = inconclusive; . = no result shown. Unless noted, the call rests on the fitted dose curve; in most records, active means well fitted curve in the direction sought with a large enough effect; inconclusive means small, poorly fitted or top-dose-only effect, or another doubt; inactive means no such curve, though single readings can be large; an effect the other way counts as inactive or inconclusive. Potency means the concentration at half of the fitted maximal effect.

SMILES	Mito fusion yeast	Gal4-VP16 FLuc	uPA surface inh	Chronic BCR inh	Integrin act MD	RORg inh
COCCNC(=O)c1cc(-c2ccccc2OC)on1	-1%	9%	7.1µM*	?	-20%	9%
NC(=O)N/N=C\c1cc(Br)ccc1O	-6%	-22%	11%	6%	9%	-16%
CCc1ccccc1N(C(C)=O)c1nc(CN=C=S)cs1	-5%	-3%	?	-18%	-60%	-26%
CC(C)(C)CC(C)(C)NC(=S)NC1CCN(Cc2ccccc2)CC1	8%	10µM*	-27%	?	-25%	14µM*
Cn1cccc1/C=C1\CCc2ccccc2C1=O	10%	0%	-5%	?	-2%	13µM*
Cc1ccc(CSc2nnc(SCC(=O)N/N=C/C=C/c3ccco3)s2)cc1	-2%	11µM*	-4%	?	-13%	7.1µM*
CC1(c2nnc(-c3ccccc3)o2)CC(c2cccc(Cl)c2)=NO1 (centres undefined)	3.2µM*	-3%	-1%	-22%	-17%	-11%
CCCC(=O)NC(c1ccco1)c1cc([N+](=O)[O-])c2cccnc2c1O (centres undefined)	0%	5µM*	5%	29%	-13%	5.6µM*
Cc1ccc(-c2cc3c(nn2)-c2ccccc2C3=O)cc1	-9%	2µM*	-17%	-12%	-3%	1.1µM*
CNc1ncnc2sc(-c3ccccc3)cc12	-2%	4%	-5%	7%	20%	-8%
CCC(C(=O)OCC(=O)N(C)c1c(N)n(Cc2ccccc2)c(=O)[nH]c1=O)c1ccccc1 (centres undefined)	-3%	.	-6%	1%	6%	.
CC(=O)OC1CC(OC(C)=O)[C@]2(C)C(CC(OC(C)=O)[C@@]3(C)C4=CC(=O)OC(c5ccoc5)[C@]4(C)CCC32)C1(C)C (some centres undefined)	.	2%	.	.	.	22%
CC1=C(/C=C/C(C)=C\C=C\C(C)=C\C(=O)O)C(C)(C)CCC1	.	5%	.	.	.	?
N#Cc1ccc(CSc2ccc(S(=O)(=O)N3CCCC3)cn2)cc1	1%	.	4%	7%	-22%	.
COc1ccc(-c2c(C3C4C=CCC(C)C4C(=O)N3Cc3ccccc3)ccc3ccccc23)cc1OC (centres undefined)	.	6%	.	.	.	6%
Cc1cc(Cl)n2ncc(-c3ccccc3)c2n1	-11%	?	-3%	?	-23%	16µM*
Cc1ccn2c(C(=O)NN=C3CCN(C)CC3)c(C)nc2c1	?	-22%	-3%	-4%	29%	4%
COc1ccc(-c2nn(-c3ccccc3)cc2/C=N/NC(=O)c2ccc(Br)o2)cc1	1%	4µM*	-14%	1%	-33%	1.3µM*
CCCCCCn1ccc(=N)cc1	3%	7.1µM*	-16%	2%	-54%	-36%
O=C(NN1CCOCC1)c1cc(Cl)ccc1Cl	2%	-1%	1%	0%	14%	-13%
Cc1nn2cc(-c3ccccc3)nc2[nH]c1=O	0%	7%	3%	-19%	-18%	8%
O=C(NNc1ncnc2c1cnn2-c1ccccc1)c1ccccc1	-3%	.	.	?	.	.
COc1ccc(C(=O)CSc2nnc(CCc3ccccc3)n2-c2ccccc2)cc1	-7%	?	-13%	9%	29%	16µM*
CC(C)NS(=O)(=O)c1ccc(NC(=O)C(C)Oc2ccc(C(=O)c3ccccc3)cc2)cc1 (centres undefined)	3%	7.1µM*	-2%	?	-45%	?
Clc1cccc(Cl)c1C1Nc2cccc3cccc(c23)N1	-16%	4µM*	-4%	?	-7%	0.71µM*
COC(=O)c1sc(NC(=S)NC(=O)c2cc(OC)c(OC)c(OC)c2)nc1C	0%	-21%	1%	-1%	0%	10µM*
